# Inconclusive results are not listed. Entries that show only a call come without a potency. A number with no mark means an inactive call. Active and inactive are the calls of the source. Unless noted, calls come from the whole dose curve; as a rule, active = well fitted curve in the direction sought with a large enough effect; inconclusive = small, poorly fitted or top-dose-only effect, or another doubt; inactive = no such curve, though single readings can be large; an effect the other way counts as inactive or inconclusive.
# Key:
# [1] = target: ATP-dependent 6-phosphofructokinase (Trypanosoma brucei brucei) (UniProt O15648); test: qHTS Assay to Find Inhibitors of T. brucei phosphofructokinase: hit validation (AID 492961);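 note: luminescence reports ADP formed as PFK phosphorylates fructose-6-phosphate with ATP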
# Method in brief: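 Reaction: 0.1 M triethanolamine pH 8.0, 5 mM MgCl2, F6P 0.5 mM, ATP 0.1 mM, PFK 1.25 nM, 45 min RT. Read-out: ADP-Glo luminescence. Analysis: concentration-response fits, classed by r2 and efficacy.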
# [2] = target: Luciferin 4-monooxygenase (Photinus pyralis) (UniProt P08659); test: Biochemical firefly luciferase enzyme assay for NPC (AID 624030);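 note: purified P. pyralis luciferase at 10 nM with luciferin and ATP substrate; nearly all actives have a fitted effect of over 70% in size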
# Method in brief: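 Counter-screen for direct inhibition of the luciferase enzyme by approved-drug library compounds, run at 10 nM enzyme in 50 mM Tris acetate (final). Luminescence was read within 5 min of enzyme-buffer addition and normalized to PTC124 versus DMSO (0%).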
# [3] = S16 Schwann cell PMP22 intronic element beta-lactamase assay (AID 624044; calls by dose curve; note: nearly all actives have a fitted effect of over 15% in size)
# Method in brief: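 Rat S16 Schwann cells with beta-Lac driven by a PMP22 intronic element, compound-treated 24 h at 37 °C. LiveBLAzer FRET B/G read: 460 nm normalized to potassium clavulanate vs DMSO; 535 nm FRET as viability; concentration-effect curves classified.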
# [4] = qHTS profiling for inhibitors of Plasmodium falciparum proliferation (AID 504749); note: nearly all actives have a fitted effect of over 60% in size; conditions: P. falciparum in erythrocytes, SYBR Green DNA, 72 h, at 28.7 µM (top of the series)
# Method in brief: (§1)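 Parasite proliferation within erythrocytes, 72 h exposure. Endpoint: SYBR Green I fluorescence after overnight lysis at room temperature. Controls: 0.29 uM artemisinin, DMSO.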
# [5] = tested on: 3D7; test: as above; conditions: P. falciparum in erythrocytes, SYBR Green DNA, 72 h; series mostly up to 28.7 µM
# Method in brief: as §1
# [6] = tested on: AA1029; test: as above; conditions: P. falciparum in erythrocytes, SYBR Green DNA, 72 h; series mostly up to 28.7 µM
# Method in brief: as §1
# [7] = tested on: AS120; test: as above; conditions: P. falciparum in erythrocytes, SYBR Green DNA, 72 h; series mostly up to 28.7 µM
# Method in brief: as §1
# [8] = tested on: ATS189; test: as above; conditions: P. falciparum in erythrocytes, SYBR Green DNA, 72 h; series mostly up to 28.7 µM
# Method in brief: as §1
# [9] = tested on: ATS95; test: as above; conditions: P. falciparum in erythrocytes, SYBR Green DNA, 72 h; series mostly up to 28.7 µM
# Method in brief: as §1
# [10] = tested on: C2A; test: as above; conditions: P. falciparum in erythrocytes, SYBR Green DNA, 72 h; series mostly up to 28.7 µM
# Method in brief: as §1
# [11] = tested on: CP185; test: as above; conditions: P. falciparum in erythrocytes, SYBR Green DNA, 72 h; series mostly up to 28.7 µM
# Method in brief: as §1
# [12] = tested on: CP191; test: as above; conditions: P. falciparum in erythrocytes, SYBR Green DNA, 72 h; series mostly up to 28.7 µM
# Method in brief: as §1
# [13] = tested on: CP192; test: as above; conditions: P. falciparum in erythrocytes, SYBR Green DNA, 72 h; series mostly up to 28.7 µM
# Method in brief: as §1
# [14] = tested on: CP194; test: as above; conditions: P. falciparum in erythrocytes, SYBR Green DNA, 72 h; series mostly up to 28.7 µM
# Method in brief: as §1
# [15] = tested on: CP201; test: as above; conditions: P. falciparum in erythrocytes, SYBR Green DNA, 72 h; series mostly up to 28.7 µM
# Method in brief: as §1
# [16] = tested on: CP203; test: as above; conditions: P. falciparum in erythrocytes, SYBR Green DNA, 72 h; series mostly up to 28.7 µM
# Method in brief: as §1
# [17] = tested on: CP211; test: as above; conditions: P. falciparum in erythrocytes, SYBR Green DNA, 72 h; series mostly up to 28.7 µM
# Method in brief: as §1
# [18] = tested on: CP215; test: as above; conditions: P. falciparum in erythrocytes, SYBR Green DNA, 72 h; series mostly up to 28.7 µM
# Method in brief: as §1
# [19] = tested on: CP217; test: as above; conditions: P. falciparum in erythrocytes, SYBR Green DNA, 72 h; series mostly up to 28.7 µM
# Method in brief: as §1
# [20] = tested on: CP237; test: as above; conditions: P. falciparum in erythrocytes, SYBR Green DNA, 72 h; series mostly up to 28.7 µM
# Method in brief: as §1
# [21] = tested on: CP238; test: as above; conditions: P. falciparum in erythrocytes, SYBR Green DNA, 72 h; series mostly up to 28.7 µM
# Method in brief: as §1
# [22] = tested on: CP247; test: as above; conditions: P. falciparum in erythrocytes, SYBR Green DNA, 72 h; series mostly up to 28.7 µM
# Method in brief: as §1
# [23] = tested on: CP250; test: as above; conditions: P. falciparum in erythrocytes, SYBR Green DNA, 72 h; series mostly up to 28.7 µM
# Method in brief: as §1
# [24] = tested on: CP252; test: as above; conditions: P. falciparum in erythrocytes, SYBR Green DNA, 72 h; series mostly up to 28.7 µM
# Method in brief: as §1
# [25] = tested on: CP256; test: as above; conditions: P. falciparum in erythrocytes, SYBR Green DNA, 72 h; series mostly up to 28.7 µM
# Method in brief: as §1
# [26] = tested on: CP260; test: as above; conditions: P. falciparum in erythrocytes, SYBR Green DNA, 72 h; series mostly up to 28.7 µM
# Method in brief: as §1
# [27] = tested on: CP265; test: as above; conditions: P. falciparum in erythrocytes, SYBR Green DNA, 72 h; series mostly up to 28.7 µM
# Method in brief: as §1
# [28] = tested on: CP266; test: as above; conditions: P. falciparum in erythrocytes, SYBR Green DNA, 72 h; series mostly up to 28.7 µM
# Method in brief: as §1
# [29] = tested on: CP268; test: as above; conditions: P. falciparum in erythrocytes, SYBR Green DNA, 72 h; series mostly up to 28.7 µM
# Method in brief: as §1
# [30] = tested on: CP269; test: as above; conditions: P. falciparum in erythrocytes, SYBR Green DNA, 72 h; series mostly up to 28.7 µM
# Method in brief: as §1
# [31] = tested on: CP286; test: as above; conditions: P. falciparum in erythrocytes, SYBR Green DNA, 72 h; series mostly up to 28.7 µM
# Method in brief: as §1
# [32] = tested on: CP291; test: as above; conditions: P. falciparum in erythrocytes, SYBR Green DNA, 72 h; series mostly up to 28.7 µM
# Method in brief: as §1
# [33] = tested on: CP297; test: as above; conditions: P. falciparum in erythrocytes, SYBR Green DNA, 72 h; series mostly up to 28.7 µM
# Method in brief: as §1
# [34] = tested on: CP305; test: as above; conditions: P. falciparum in erythrocytes, SYBR Green DNA, 72 h; series mostly up to 28.7 µM
# Method in brief: as §1
# [35] = tested on: CP315; test: as above; conditions: P. falciparum in erythrocytes, SYBR Green DNA, 72 h; series mostly up to 28.7 µM
# Method in brief: as §1
# [36] = tested on: CP325; test: as above; conditions: P. falciparum in erythrocytes, SYBR Green DNA, 72 h; series mostly up to 28.7 µM
# Method in brief: as §1
# [37] = tested on: CP329; test: as above; conditions: P. falciparum in erythrocytes, SYBR Green DNA, 72 h; series mostly up to 28.7 µM
# Method in brief: as §1
# [38] = tested on: CP335; test: as above; conditions: P. falciparum in erythrocytes, SYBR Green DNA, 72 h; series mostly up to 28.7 µM
# Method in brief: as §1
# [39] = tested on: DFO2036; test: as above; conditions: P. falciparum in erythrocytes, SYBR Green DNA, 72 h; series mostly up to 28.7 µM
# Method in brief: as §1
# [40] = tested on: Dd2; test: as above; conditions: P. falciparum in erythrocytes, SYBR Green DNA, 72 h; series mostly up to 28.7 µM
# Method in brief: as §1
# [41] = tested on: FAB9; test: as above; conditions: P. falciparum in erythrocytes, SYBR Green DNA, 72 h; series mostly up to 28.7 µM
# Method in brief: as §1
# [42] = tested on: GB4; test: as above; conditions: P. falciparum in erythrocytes, SYBR Green DNA, 72 h; series mostly up to 28.7 µM
# Method in brief: as §1
# [43] = tested on: HB3; test: as above; conditions: P. falciparum in erythrocytes, SYBR Green DNA, 72 h; series mostly up to 28.7 µM
# Method in brief: as §1
# [44] = tested on: JCK; test: as above; conditions: P. falciparum in erythrocytes, SYBR Green DNA, 72 h; series mostly up to 28.7 µM
# Method in brief: as §1
# [45] = tested on: N140; test: as above; conditions: P. falciparum in erythrocytes, SYBR Green DNA, 72 h; series mostly up to 28.7 µM
# Method in brief: as §1
# [46] = tested on: P93_24; test: as above; conditions: P. falciparum in erythrocytes, SYBR Green DNA, 72 h; series mostly up to 28.7 µM
# Method in brief: as §1
# [47] = tested on: P94_40; test: as above; conditions: P. falciparum in erythrocytes, SYBR Green DNA, 72 h; series mostly up to 28.7 µM
# Method in brief: as §1
# [48] = tested on: PAD; test: as above; conditions: P. falciparum in erythrocytes, SYBR Green DNA, 72 h; series mostly up to 28.7 µM
# Method in brief: as §1
# [49] = tested on: PC15; test: as above; conditions: P. falciparum in erythrocytes, SYBR Green DNA, 72 h; series mostly up to 28.7 µM
# Method in brief: as §1
# [50] = tested on: PC26; test: as above; conditions: P. falciparum in erythrocytes, SYBR Green DNA, 72 h; series mostly up to 28.7 µM
# Method in brief: as §1
# [51] = tested on: PC49; test: as above; conditions: P. falciparum in erythrocytes, SYBR Green DNA, 72 h; series mostly up to 28.7 µM
# Method in brief: as §1
# [52] = tested on: SC27B; test: as above; conditions: P. falciparum in erythrocytes, SYBR Green DNA, 72 h; series mostly up to 28.7 µM
# Method in brief: as §1
# [53] = tested on: TAB113; test: as above; conditions: P. falciparum in erythrocytes, SYBR Green DNA, 72 h; series mostly up to 28.7 µM
# Method in brief: as §1
# [54] = tested on: TAB165; test: as above; conditions: P. falciparum in erythrocytes, SYBR Green DNA, 72 h; series mostly up to 28.7 µM
# Method in brief: as §1
# [55] = Primary qHTS for small molecule stabilizers of the endoplasmic reticulum resident proteome: Secreted ER Calcium Modulated Protein (SERCaMP) assay (AID 1508630)
# Method in brief: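 GLuc-SERCaMP-expressing SH-SY5Y cells, pretreated 16 h with compound, are challenged with thapsigargin to empty ER calcium stores; after 4 h, coelenterazine is added directly to the medium and luminescence is imaged.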
# [56] = qHTS assay to identify inhibitors of the type 1 interferon - major histocompatibility complex class I in skeletal muscle: Counter screen cell viability and HiBit confirmation (AID 1347412); conditions: iHSKM muscle cells + IFN-b, HiBiT or CellTiter-Glo, 24 h; Viability; note: potency is the fitted concentration of half-maximal effect; nearly all actives have a fitted effect of over 60% in size
# Method in brief: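 After 24 h with human IFN-beta (4 ng/ml) and compound titrations (top 46 uM final, 1:3, 12 points), HLA-B HiBit myoblasts were lysed for either Nano-Glo HiBiT luminescence or CellTiter Glo viability on paired plates.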
# Chain of Luciferin 4-monooxygenase (Photinus pyralis) (P08659 whole entry, looked up): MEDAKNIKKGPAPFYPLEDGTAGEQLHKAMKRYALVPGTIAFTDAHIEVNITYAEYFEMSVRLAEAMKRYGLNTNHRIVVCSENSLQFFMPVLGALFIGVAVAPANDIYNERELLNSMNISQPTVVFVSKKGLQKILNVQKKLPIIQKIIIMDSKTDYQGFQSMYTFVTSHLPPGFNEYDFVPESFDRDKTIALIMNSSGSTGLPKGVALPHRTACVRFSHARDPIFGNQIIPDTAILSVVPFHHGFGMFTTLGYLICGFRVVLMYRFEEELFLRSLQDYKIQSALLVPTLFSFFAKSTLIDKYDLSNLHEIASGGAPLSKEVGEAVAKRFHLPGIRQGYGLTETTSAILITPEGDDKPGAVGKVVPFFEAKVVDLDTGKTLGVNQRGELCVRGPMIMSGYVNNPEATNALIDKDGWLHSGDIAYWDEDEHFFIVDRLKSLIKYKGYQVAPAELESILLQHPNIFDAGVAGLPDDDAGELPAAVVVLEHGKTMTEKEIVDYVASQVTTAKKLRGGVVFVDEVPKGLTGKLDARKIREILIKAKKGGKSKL
# Chain of ATP-dependent 6-phosphofructokinase (Trypanosoma brucei brucei) (O15648 whole entry, looked up): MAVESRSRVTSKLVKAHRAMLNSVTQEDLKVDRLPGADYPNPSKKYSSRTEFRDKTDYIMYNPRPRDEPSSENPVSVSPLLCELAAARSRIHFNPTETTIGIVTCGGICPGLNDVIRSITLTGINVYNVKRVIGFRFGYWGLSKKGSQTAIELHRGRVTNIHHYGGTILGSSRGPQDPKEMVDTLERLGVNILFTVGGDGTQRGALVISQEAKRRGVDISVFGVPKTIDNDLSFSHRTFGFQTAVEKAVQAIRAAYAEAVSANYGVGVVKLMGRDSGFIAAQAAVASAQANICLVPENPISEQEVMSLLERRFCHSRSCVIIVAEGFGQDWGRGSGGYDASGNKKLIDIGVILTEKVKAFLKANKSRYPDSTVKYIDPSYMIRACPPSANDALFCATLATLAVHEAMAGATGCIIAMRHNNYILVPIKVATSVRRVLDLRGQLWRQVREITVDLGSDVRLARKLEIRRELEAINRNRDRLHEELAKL
structure (smiles),measurement,setting,value
C=C1/C(=C\C=C2/CCC[C@]3(C)[C@@H]([C@H](C)CCCC(C)(C)O)CC[C@@H]23)C[C@@H](O)C[C@@H]1O,outcome,[1],inactive
same,Potency,[2],inactive
same,outcome,[3],inactive
same,"activity, negative = inhibition",[4]; parasite line A,-3.09%
same,"activity, negative = inhibition",[4]; parasite line B,-9.52%
same,Potency,[5],inactive
same,Potency,[6],inactive
same,Potency,[7],inactive
same,Potency,[8],inactive
same,Potency,[9],inactive
same,Potency,[10],inactive
same,Potency,[11],inactive
same,Potency,[12],inactive
same,Potency,[13],inactive
same,Potency,[14],inactive
same,Potency,[15],inactive
same,Potency,[16],inactive
same,Potency,[17],inactive
same,Potency,[18],inactive
same,Potency,[19],inactive
same,Potency,[20],inactive
same,Potency,[21],inactive
same,Potency,[22],inactive
same,Potency,[23],inactive
same,Potency,[24],inactive
same,Potency,[25],inactive
same,Potency,[26],inactive
same,Potency,[27],inactive
same,Potency,[28],inactive
same,Potency,[29],inactive
same,Potency,[30],inactive
same,Potency,[31],inactive
same,Potency,[32],inactive
same,Potency,[33],inactive
same,Potency,[34],inactive
same,Potency,[35],inactive
same,Potency,[36],inactive
same,Potency,[37],inactive
same,Potency,[38],inactive
same,Potency,[39],inactive
same,Potency,[40],inactive
same,Potency,[41],inactive
same,Potency,[42],inactive
same,Potency,[43],inactive
same,Potency,[44],inactive
same,Potency,[45],inactive
same,Potency,[46],inactive
same,Potency,[47],inactive
same,Potency,[48],inactive
same,Potency,[49],inactive
same,Potency,[50],inactive
same,Potency,[51],inactive
same,Potency,[52],inactive
same,Potency,[53],inactive
same,Potency,[54],inactive
CC[C@@H](C)[C@H]1O[C@]2(CC[C@@H]1C)C[C@@H]1C[C@@H](C/C=C(\C)[C@@H](O[C@@H]3C[C@H](OC)[C@H](O[C@H]4C[C@H](OC)[C@@H](O)[C@H](C)O4)[C@H](C)O3)[C@@H](C)/C=C/C=C3\CO[C@@H]4[C@@H](O)C(C)=C[C@@H](C(=O)O1)[C@]34O)O2,Potency,[55],inactive
same,Potency,[56],31.3 µM (active)

# — PubChem BioAssay (NCATS)
